Reference: the supplement of paper PMC7530171
Counter-ions that a name gives are not always drawn. ± gives the standard deviation.

Assays:
THP-1 = THP-1 cell loss relative to DMSO control; higher = more host cell loss (toxicity); extreme values may be limits of the assay; conditions: 10 µM; 4 days; infection: M. tuberculosis H37Rv
Procedure: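 OICR kinase inhibitor library screened in duplicate at 10 uM against M. tuberculosis-infected THP-1 macrophages, 4 days at 37 C. THP-1 cell loss (cytotoxicity or loss of adherence) was quantified from Hoechst-stained nuclei counts by high-content imaging and normalised to the 1% DMSO control; 100 = complete loss of host cells.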

[1] = tested on: THP-1 macrophages infected with Mycobacterium tuberculosis H37Rv; assay: intracellular M.tb growth inhibition relative to DMSO (0) and 4 uM bedaquiline (100); higher = stronger inhibition of intracellular bacterial growth; conditions: 10 µM; 4 days
Procedure: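 OICR kinase inhibitor library screened in duplicate at 10 uM against THP-1 macrophages (PMA-differentiated) infected with M. tuberculosis H37Rv-pTEC27 (tdTomato RFP), 4 days at 37 C. Rows with complete host cell loss (placeholder inhibition 0, cell loss 100) were removed.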

## OCCC#Cc1nc(-c2ccc(F)cc2)c(-c2ccncc2)n1CCCc1ccccc1
THP-1
  THP-1 cell loss: 66.42 ± 0.12%

## Cc1cc(F)c(Nc2ncnc3cc(OCc4ccccc4)ccc23)cc1O
THP-1
  THP-1 cell loss: 5.29 ± 7.5%

## Nc1ccc(-c2cccc3c(=O)cc(N4CCOCC4)oc23)cc1
THP-1
  THP-1 cell loss: 39.6 ± 3.5%
[1]
  intracellular M.tb growth inhibition: -49 ± 35%

## CCN(CC)CCNC(=O)c1c(C)[nH]c(/C=C2\C(=O)Nc3ccc(F)cc32)c1C [Sunitinib Malate]
THP-1
  THP-1 cell loss: 53.7 ± 18%
[1]
  intracellular M.tb growth inhibition: -45.8 ± 29%

## Cc1cc(C)c(/C=C2\C(=O)Nc3ccccc32)[nH]1
THP-1
  THP-1 cell loss: 34.2 ± 39%
[1]
  intracellular M.tb growth inhibition: 8.19 ± 12%

## CSc1cccc(Nc2ncc3cc(-c4c(Cl)cccc4Cl)c(=O)n(C)c3n2)c1
THP-1
  THP-1 cell loss: 100%

## COc1nccc(-c2c(-c3ccc(F)cc3)ncn2C2CCC(O)CC2)n1 (centres undefined)
THP-1
  THP-1 cell loss: 1.08 ± 1.5%
[1]
  intracellular M.tb growth inhibition: 1.01 ± 15%

## CC(C)(C)c1nc2c3cc[nH]c(=O)c3c3cc(F)ccc3c2[nH]1 [Merck-5]
THP-1
  THP-1 cell loss: 46.3 ± 11%
[1]
  intracellular M.tb growth inhibition: -268 ± 290%

## COCC(=O)NC/C=C/c1ccc2ncnc(Nc3ccc(Oc4ccc(C)nc4)c(C)c3)c2c1
THP-1
  THP-1 cell loss: 25.9 ± 5.7%
[1]
  intracellular M.tb growth inhibition: 5.71 ± 95%

## COc1ccc(CNC(=O)Nc2ncc([N+](=O)[O-])s2)cc1
THP-1
  THP-1 cell loss: 80.8 ± 27%
[1]
  intracellular M.tb growth inhibition: 20.1 ± 28%

## CCc1cc(Nc2nccc(-c3c(-c4ccc(OC)c(C(=O)Nc5c(F)cccc5F)c4)nc4ccccn34)n2)c(OC)cc1N1CCC(N2CCN(S(C)(=O)=O)CC2)CC1
THP-1
  THP-1 cell loss: 10.9 ± 13%
[1]
  intracellular M.tb growth inhibition: -49.9 ± 68%

## Cc1nc(Nc2ncc(C(=O)Nc3c(C)cccc3Cl)s2)cc(N2CCN(CCO)CC2)n1 [Dasatinib]
THP-1
  THP-1 cell loss: 34.7 ± 4.4%
[1]
  intracellular M.tb growth inhibition: 47.9 ± 35%

## C#Cc1cccc(Nc2ncnc3cc(OCCOC)c(OCCOC)cc23)c1 [Erlotinib HCl]
THP-1
  THP-1 cell loss: 5.26 ± 7.4%

## Cc1cc(Nc2cc(N3CCN(C)CC3)nc(Sc3ccc(NC(=O)C4CC4)cc3)n2)n[nH]1
THP-1
  THP-1 cell loss: 22.3 ± 16%
[1]
  intracellular M.tb growth inhibition: -6.87 ± 4.6%
